Test results as given in PubChem BioAssay AID624330 (Southern Research Specialized Biocontainment Screening …, 2012).
The campaign covered roughly 340,000 compounds. About 2,100 (0.62%) were called active.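 The calls were made as follows: active = first-screen hits whose inhibition reached a set limit at any dose in the follow-up dose series; inconclusive = inhibition above the set first-screen limit but never retested; inactive = the rest.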 Not all results are given here. Measured potencies and affinities stand elsewhere.

Molecular target: Rac GTPase-activating protein 1 (Homo sapiens) (UniProt Q9H0H5)
Assay: blockers of MgcRacGAP-driven Rac1 GTP hydrolysis – biochemical, ADP Hunter fluorescence, primary and confirmatory, confirmation (AID 624330);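 also: fluorescence reports GDP produced by GAP-driven GTP hydrolysis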
Details: MgcRacGAP-stimulated Rac1 GTP hydrolysis, at 30 µM, hits give high values, GST-tagged Rac1 F28L mutant substrate

Chain of Rac GTPase-activating protein 1 (Homo sapiens) (Q9H0H5 whole entry, looked up): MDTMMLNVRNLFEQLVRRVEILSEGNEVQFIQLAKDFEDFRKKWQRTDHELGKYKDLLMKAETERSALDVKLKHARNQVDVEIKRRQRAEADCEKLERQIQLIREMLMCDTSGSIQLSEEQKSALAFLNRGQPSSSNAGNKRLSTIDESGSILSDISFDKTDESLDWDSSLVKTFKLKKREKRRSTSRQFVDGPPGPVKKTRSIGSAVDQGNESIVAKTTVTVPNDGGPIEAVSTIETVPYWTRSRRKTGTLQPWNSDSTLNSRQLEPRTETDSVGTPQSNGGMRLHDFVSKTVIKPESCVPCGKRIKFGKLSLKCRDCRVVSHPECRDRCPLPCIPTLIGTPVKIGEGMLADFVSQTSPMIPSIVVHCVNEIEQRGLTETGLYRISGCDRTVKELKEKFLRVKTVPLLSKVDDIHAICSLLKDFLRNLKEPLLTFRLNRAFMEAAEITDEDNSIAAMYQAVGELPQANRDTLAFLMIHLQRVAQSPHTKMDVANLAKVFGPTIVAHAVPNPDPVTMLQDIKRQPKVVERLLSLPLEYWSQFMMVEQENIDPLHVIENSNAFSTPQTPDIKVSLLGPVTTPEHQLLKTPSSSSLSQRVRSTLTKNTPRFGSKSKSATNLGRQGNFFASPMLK

inhibition, inactive:
CCOc1ccc(S(=O)(=O)Nc2ccccc2C(=O)Nc2ccccc2N2CCOCC2)cc1 1.24%
Cc1ccc(OC(=O)c2cccc(S(=O)(=O)N3CCN(C)CC3)c2)c(Br)c1 10%
CCOc1ccc(C2NC(=O)C(C#N)=C(S)N2c2ccc(C)cc2)cc1OC (stereo not drawn) 51%
COc1ccc(N2C(S)=C(C#N)C(=O)NC2c2ccc(OC)c(OC)c2)cc1 (stereo not drawn) 29%
Cc1cc(C)c2[nH]c(=O)c(CN(CC3CCCO3)C(=S)NCc3ccco3)cc2c1 (stereo not drawn) 10.7%
CN(CC(=O)Nc1ccc(S(=O)(=O)N2CCCC2)cc1)Cc1cccc(Cl)c1Cl 4.27%
Cc1ccc(CN2CC(C(=O)Nc3nc(C)cs3)CC2=O)cc1 (stereo not drawn) -0.43%
CCn1c2ccccc2c2cc(NC(=O)CN3CCCC3)ccc21 5.72%
CC(C)NCC(O)COCCOc1ccc(Cl)cc1 (stereo not drawn) -1.4%
Clc1ccc(OCCCCN2CCCCC2)cc1 28.9%
OC(COc1ccc(Cl)cc1)CN1CCCCC1 (stereo not drawn) -6.24%
COc1ccc(OCC#CCNC(C)(C)C)cc1 18%
CN(C)CCCNc1ncnc2oc(-c3ccccc3)c(-c3ccccc3)c12 10.3%
COc1ccccc1NC(=O)Cn1c(C)nc2c(sc(=S)n2Cc2ccco2)c1=O 8.75%
COC(=O)[C@H]1C[C@H]1[C@@H](NC(=O)c1ccc[nH]1)c1ccccc1 -1.4%
CC(=O)c1ccc(N2CCN(CC(=O)NCc3ccccc3)CC2)cc1 6.75%
CN(Cc1ccccc1)c1nc2c(c(=O)[nH]c(=O)n2C)n1CCOc1ccccc1 13.5%
Cc1ccc2c(nc3s/c(=C\c4ccc(-c5ccccc5C(=O)O)o4)c(=O)n32)c1C 19.4%
O=c1/c(=C/c2ccccn2)sc2nc3ccccc3n12 6.92%
CC1(C)OC(=O)C(=CNCCc2ccc(O)cc2)C(=O)O1 17.2%
CC1(C)CC(=O)C(N=Nc2ccc(-c3ccccc3)cc2)=C(O)C1 9.24%
O=C(Cn1nnc(-c2ccc(Cl)cc2)n1)NC1CCS(=O)(=O)C1 (stereo not drawn) 9.8%
N#Cc1c(N)n(Cc2ccccc2)c(=O)c2cc([N+](=O)[O-])ccc12 9.07%
O=C1c2ccc([N+](=O)[O-])cc2S(=O)(=O)N1Cc1ccccc1 11.7%
O=[N+]([O-])c1ccc(S(=O)Cc2ccccc2)c([N+](=O)[O-])c1 (stereo not drawn) 4.1%
O=c1c2c([N+](=O)[O-])cc([N+](=O)[O-])cc2sn1Cc1ccccc1 31%
CCOC(=O)C(=CNc1ccc(O)c(C(=O)OC)c1)C(=O)OCC 17%
Cc1c(C(=O)COC(C)(C)C)[nH]c2ccccc12 8.87%
O=C(NNC1OC(CO)C(O)C(O)C1O)c1cccc(Br)c1 (stereo not drawn) 0.41%
COc1ccc(N/C=C/C(=O)C(C)(C)C)cc1 16.3%
CC(=O)Nc1ccc(N/C=C/C(=O)C(C)(C)C)cc1 7.27%
O=C(O)CCCn1ccc2cc(S(=O)(=O)N3CCCC3)ccc21 4.17%
Cc1cc(Br)ccc1OCCOCCN1CCCC1 21.4%
Cc1cc(Br)ccc1OCCN1CCCC1 31.4%
CC1CCN(CCCOc2ccc(Cl)cc2Br)CC1 20.7%
Clc1ccc(OCCCN2CCCCC2)c(Br)c1 27.6%
CCC(=NCc1ccccc1)C1=C(O)C(C(=O)OC)C(C)(C)CC1=O (stereo not drawn) 2.32%
COC(=O)C1C(O)=C(C=Nc2ccc3ccccc3c2)C(=O)CC1(C)C (stereo not drawn) 4.62%
COC(=O)C1C(O)=C(C=Nc2ccccc2)C(=O)CC1(C)C (stereo not drawn) -0.8%
CCCC(=O)C1=C(O)C(C(=O)OC)C(C)(C)CC1=Nc1ccc(N)cc1 (stereo not drawn) 7.34%
CCCCC(=Nc1ccc(N)cc1)C1=C(O)C(C(=O)OC)C(C)(C)CC1=O (stereo not drawn) 28.1%
CCCC(=Nc1ccccc1)C1=C(O)C(C(=O)OC)C(C)(C)CC1=O (stereo not drawn) -1.06%
CC(C)Cn1c(N)c(/C=N/NC(=O)c2ccc(Cl)cc2)c(=O)n(C)c1=O 14.9%
Cc1cccc(CNc2ccc(C(CC(N)=O)NC(=O)c3ccccc3)cc2[N+](=O)[O-])c1 (stereo not drawn) -3.89%
O=C(CSc1nccn1-c1ccc(Cl)cc1)N1CCCc2ccccc21 4.77%
Cc1ccc(NC(=O)N2CCCc3ccccc32)cc1C 3.97%
Cc1ccc2nc(C)cc(C(=O)OCC(=O)Nc3cccnc3Cl)c2c1 5.5%
COC(=O)c1ccc(Oc2coc3cc(OCc4ccc([N+](=O)[O-])cc4)ccc3c2=O)cc1 -3.99%
CCN1CCN(CCNC(=O)Cn2c(=O)c3cccn3c3ccc(F)cc32)CC1 13.8%
C#CCNC(=O)C1=C[C@@H](C2CCCCC2)C[C@@H](OCCCCO)O1 6.51%
C=CCn1c(SCCNC(C)=O)nc2cc(-c3ccccc3)sc2c1=O -6.43%
CCN(CC)CCOC(=O)/C=C/c1ccccc1 8.82%
CCN(CC)C(=O)/C=C/c1ccccc1 10.4%
COc1cccc(CNC(=O)CCC2CCCN(C(=O)c3ccc(C)nc3)C2)c1 (stereo not drawn) -7.59%
O=C1NC(=S)N/C1=C\c1ccccc1OCc1ccc(C(=O)O)cc1 7.81%
CN1C(=O)S/C(=C\c2ccccc2OCc2ccc(C(=O)O)cc2)C1=O 7.03%
CCCCC(=O)Nc1nn(CC(C)C)c2nc3ccccc3cc12 -1.14%
FC(F)(F)c1cccc(N2CCc3cn[nH]c32)c1 12.6%
OCCN(Cc1ccccc1)Cc1cccc(C(F)(F)F)c1 16.5%
Cc1cc(=O)c(C(=O)O)nn1-c1cccc(C(F)(F)F)c1 6.55%
Cc1cccc(N2C(=O)CCC2=O)c1 7.43%
Cc1cccc(N2N=C(C(=O)O)CCC2=O)c1 -5.61%
Cc1nnc2ccc(N3CCN(c4cccc(C(F)(F)F)c4)CC3)nn12 5.89%
CCOc1cccc(CN2CCN(c3cccc(C(F)(F)F)c3)CC2)c1O 0.147%
COCC(=O)N1CCN(c2cccc(C(F)(F)F)c2)CC1 4.48%
COC(=O)c1sccc1NC(=O)CN(C)NS(=O)(=O)c1ccc([N+](=O)[O-])cc1 -4.11%
CNC(=S)NCCCc1ccccc1 8.61%
C/C=C(\C)C(=O)OC1[C@H](OC(C)=O)C2(CO)C(CC1(C)C)C1=CCC3C4(C)CCC(O[C@@H]5O[C@H](C(=O)O)[C@@H](O[C@@H]6O[C@H](CO)[C@@H](O)[C@H](O)[C@H]6O)[C@H](O)[C@H]5O[C@H]5O[C@H](CO)[C@@H](O)[C@H](O)[C@H]5O)[C@](C)(CO)C4CCC3(C)[C@]1(C)C[C@H]2O (stereo partly drawn) 1.06%
COCCOC1CCN(C(=O)C2CCC(=O)N(CCc3ccccc3)C2)CC1 (stereo not drawn) 9.57%
CCC(=O)c1ccc(CCCCCC(=O)O)s1 3.88%
O=C(O)/C=C/C(=O)Nc1ccccc1SC(F)(F)F -1%
COc1ccc([N+](=O)[O-])cc1N(CC(=O)NCCCOC(C)C)S(C)(=O)=O 7.79%
Cc1ccc(C)c(NC(=O)C2CCCN(c3cnccn3)C2)c1 (stereo not drawn) 14.2%
C/C(=N\NC(=O)c1cc(O)ccc1O)c1cccc(NC(=O)c2cccc(Cl)c2)c1 25.5%
C/C(=N\NC(=O)c1cccc(N/N=C(\C)c2ccccc2)c1)c1ccccc1 0.42%
O=C(CCC1CCCN(C(=O)c2cncs2)C1)NCc1ccc(F)c(F)c1 (stereo not drawn) 4.71%
CC(C)Sc1nc2ccsc2c(=O)[nH]1 8.22%
O=C(CC1CCCC1)Nc1ccc(Cl)c(S(=O)(=O)N2CCOCC2)c1 1.97%
Cc1ccnc(NC(=S)NC(=O)/C=C/c2ccc(Cl)cc2)c1 3.91%
CN(C)CCCn1c(SCc2c(Cl)cccc2Cl)nnc1-c1ccncc1 25.2%
CCOCCCn1c(SCc2ccccc2)nnc1-c1ccncc1 7.47%
Cc1cc(C)cc(NC(=O)c2cc3c(=O)n4ccccc4nc3s2)c1 7.35%
CC(C)(C)NC(=O)COC(=O)c1ccc(Cl)nc1 2.54%
COc1ccc(NC(=O)C[C@H]2C(=O)N(c3ccc(Br)cc3)C[C@@H]2c2ccc(OC)cc2)cc1 15.9%
COc1ccc([C@H]2CN(c3ccccc3)C(=O)[C@@H]2CC(=O)Nc2ccccc2)cc1 9.26%
COc1ccc(-c2csc(N(CCCN(C)C)C(=O)c3cc(OC)c(OC)c(OC)c3)n2)cc1 4.15%
O=[N+]([O-])c1ccc(N2CCN(c3ccccc3O)CC2)c(Cl)c1 -5.04%
Nc1ccc2c(c1)Cc1cc([N+](=O)[O-])ccc1-2 14.4%
CC(C)(C)C(=O)N1CCN(c2ccc([N+](=O)[O-])cc2Cl)CC1 5.07%
O=[N+]([O-])c1ccc2c(c1)Cc1cc(F)ccc1-2 -1.78%
Brc1ccc(-c2noc(C3CCCCC3)n2)cc1 11.8%
Cc1cc(C)n(-c2cccc(Cl)c2C#N)n1 7.18%
CCOC(=O)c1c(C)c(C(=O)Nc2ccc(F)cc2)c(C)n1C 1.27%
